Reference: the supplement of paper PMC9254222
Whole data set: some 1,100 compounds, median “Wnt reporter firefly/Renilla luciferase ratio relative to plate median” near 1.1, cut for the highest 2% near 1.6. For the sample, the highest values were picked, then their nearest neighbours and some compounds at random.

Tested on: HEK293T (UBE3A T485A transfected, BAR Wnt reporter)
Experiment: Wnt reporter firefly/Renilla luciferase ratio relative to plate median (fold (linear ratio)); higher = more Wnt/beta-catenin reporter activation
Details: 24 h
In short: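 Chemicals were robotically dosed at 0.01–100 uM for 24 h onto HEK293T cells, starting four hours after transfection with a BAR firefly luciferase Wnt reporter, TK-Renilla and an expression plasmid. The cells had been plated at 4500 cells/well in DMEM with 10% FBS at 37°C and 5% CO2. Following a Dual-Glo luciferase readout, the firefly/Renilla ratio served as the Wnt activity measure and raw Renilla as the cell health measure, both median-centred on each plate. Each value is the mean of four biological replicates.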

SMILES	Wnt reporter firefly/Renilla luciferase ratio (concentration: 0.1 uM)	Wnt reporter firefly/Renilla luciferase ratio (concentration: 1 uM)	Wnt reporter firefly/Renilla luciferase ratio (concentration: 10 uM)	Wnt reporter firefly/Renilla luciferase ratio (concentration: 100 uM)	Wnt reporter firefly/Renilla luciferase ratio (concentration: 0.01 uM)
CCCCCCCCOC(=O)c1cc(O)c(O)c(O)c1 [Octyl gallate]	1.25	1.3	0.702	0.614	
CC(=O)c1ccc2c(c1)[C@H](NC(=O)c1ccc(F)cc1)[C@@H](O)C(C)(C)O2 [Carabersat]	1.27	1.07	1.04	1.43	
CC(=O)OCCOCCOCCOC(C)=O [Triethylene glycol diacetate]	1.25	1.16	1.07	1.26	
CC(C)COC(=O)CCCCC(=O)OCC(C)C [Diisobutyl adipate]	1.11	1.15	1.28	1.44	
C=CCc1ccc(O)c(OC)c1 [Eugenol]	1.02	1.13	1.19	1.55	
O=C(O)C1(C(=O)Nc2ccc(Cl)cc2Cl)CC1 [Cyclanilide]	1.6	1.16	1.53	0.874	1.46
CC(C)CCCCCCOC(=O)c1ccc(C(=O)OCCCCCCC(C)C)c(C(=O)OCCCCCCC(C)C)c1 [Triisononyl trimellitate]	1.08	0.919	1.18	1.34	
CC(C)=CCC/C(C)=C/CO [Geraniol]	1.1	1.26	1.15	1.75	
CC(=O)O [Acetic acid]	1.13	1.09	1.46	1.17	
O=C(NS(=O)(=O)/C=C/c1cccs1)c1ccc(F)cc1Br	1.13	1.12	0.456	0.251	
CC(C)(c1ccc(O)cc1)c1ccc(O)cc1 [Bisphenol A]	1.13	1.05	0.924	0.302	1.09
CCOCCOCCO [2-(2-Ethoxyethoxy)ethanol]	0.833	1.24	0.948	1.26	
CCCCOC(=O)[C@@H](C)Oc1ccc(Oc2ccc(C(F)(F)F)cn2)cc1 [Fluazifop-P-butyl]	0.832	1.04	1.09	1.67	0.757
O=C([N-]S(=O)(=O)/C=C/c1ccccc1)c1ccc(F)cc1Cl.[Na+]	1.15	1.07	0.657	0.3	
CCNc1ccccc1 [N-Ethylaniline]	0.799	1.03	0.96	1.2	
OCCO [Ethylene glycol]	1.37	1.07	1.12	1.27	
OC(Cn1cncn1)(Cn1cncn1)c1ccc(F)cc1F [Fluconazole]	1.15	0.884	1.33	1.25	
C#CCOC(=O)[C@@H](C)Oc1ccc(Oc2ncc(Cl)cc2F)cc1 [Clodinafop-propargyl]	1.37	1.14	1.25	0.479	1.28
OC[C@H]1O[C@@H]2O[C@H]3[C@H](O)[C@@H](O)[C@@H](O[C@H]4[C@H](O)[C@@H](O)[C@@H](O[C@H]5[C@H](O)[C@@H](O)[C@@H](O[C@H]6[C@H](O)[C@@H](O)[C@@H](O[C@H]7[C@H](O)[C@@H](O)[C@@H](O[C@H]1[C@H](O)[C@H]2O)O[C@@H]7CO)O[C@@H]6CO)O[C@@H]5CO)O[C@@H]4CO)O[C@@H]3CO [alpha-Cyclodextrin]	1.02	1.09	0.976	0.971	
CCCCC(CC)C(=O)O (stereo not given) [2-Ethylhexanoic acid]	0.925	1	1.4	1.2	

SMILES	Wnt reporter firefly/Renilla luciferase ratio (concentration: 0.1 uM)	Wnt reporter firefly/Renilla luciferase ratio (concentration: 1 uM)	Wnt reporter firefly/Renilla luciferase ratio (concentration: 10 uM)	Wnt reporter firefly/Renilla luciferase ratio (concentration: 100 uM)	Wnt reporter firefly/Renilla luciferase ratio (concentration: 0.01 uM)
CC/C(=C(\c1ccccc1)c1ccc(OCCN(C)C)cc1)c1ccccc1.O=C(O)CC(O)(CC(=O)O)C(=O)O [Tamoxifen citrate]	0.922	0.964	0.891	1.01	
C=C(C)C(N)=O [Methacrylamide]	1.22	1.04	1.05	1.25	
Cc1cn([C@H]2C=C[C@@H](CO)O2)c(=O)[nH]c1=O [Stavudine]	1.03	1.04	0.931	1.62	
Cc1cccc(C)c1O [2,6-Dimethylphenol]	1.32	0.992	1.45	1.16	
CCSC(=O)N(CC(C)C)CC(C)C [Butylate]	1.31	1.21	1.71	0.486	1.05
Nc1ccc(C(=O)O)cc1 [4-Aminobenzoic acid]	1.22	1.07	0.948	1.2	
CCCCOC(=O)C(C)Oc1ccc(Oc2ccc(C(F)(F)F)cn2)cc1 (stereo not given) [Fluazifop-butyl]	1.71	1.15	1.54	1.13	1.15
CC(C)=CCCC(C)=CC=O [3,7-Dimethyl-2,6-octadienal]	1.11	1.26	1.03	1.09	
O=C(O)/C=C/C(=O)O.O=C1c2ccccc2C(=O)N1CCc1noc(-c2ccc(CN3CCCCCC3)s2)n1	1.17	1.07	0.907	0.252	
CCN(Cc1cccc(S(=O)(=O)[O-])c1)c1ccc(C(=C2C=CC(=[N+](CC)Cc3cccc(S(=O)(=O)[O-])c3)C=C2)c2ccccc2S(=O)(=O)[O-])cc1.[Na+].[Na+]	0.943	1.04	0.706	0.433	
CCCN(CCC)C(=O)SCC	1.22	0.859	1.3	1.09	1.35
O=C(N[C@@H](Cc1ccccc1)[C@@H](O)C(=O)N1C[C@@H](O)[C@@H](O)C1)c1cc2cc(Cl)ccc2[nH]1 [Ingliforib]	1.29	1.69	0.888	0.353	
NC(=O)N/N=C/c1ccc([N+](=O)[O-])o1 [Nitrofurazone]	1.22	1.02	0.506	0.32	
O=c1ccn(C2OC(COP(=O)(O)OP(=O)(O)OP(=O)(O)O)C(O)C2O)c(=O)[nH]1 (stereo not given)	1.13	1.15	1.07	1.94	1.43
CC1COc2c(N3CCN(C)CC3)c(F)cc3c(=O)c(C(=O)O)cn1c23 (stereo not given) [Levofloxacin]	1.2	1.05	1.11	1.45	1.21
O=C(CCCCCCC(=O)Nc1ccccc1)NO [Vorinostat (SAHA)]	1.23	1.05	3.08		1.33
OCC1OC(n2cnc3c(NC4CCCC4)ncnc32)C(O)C1O (stereo not given) [N6-Cyclopentyl adenosine]	1.15	1.06	1.05	1.18	1.31
CCCCCCCCCCCCCCCCOS(=O)(=O)[O-].[Na+] [Sodium hexyldecyl sulfate]	0.784	1.09	0.931	1.7	
COC(=O)c1ccccc1C(=O)O [Monomethyl phthalate]	1.05	1.09	1.11	1.4	1.05
CCCCC(CC)COC(=O)CC(C(=O)OCC(CC)CCCC)S(=O)(=O)[O-].[Na+] (stereo not given) [Docusate sodium]	0.824	1.14	0.946	0.789	

SMILES	Wnt reporter firefly/Renilla luciferase ratio (concentration: 0.1 uM)	Wnt reporter firefly/Renilla luciferase ratio (concentration: 1 uM)	Wnt reporter firefly/Renilla luciferase ratio (concentration: 10 uM)	Wnt reporter firefly/Renilla luciferase ratio (concentration: 100 uM)	Wnt reporter firefly/Renilla luciferase ratio (concentration: 0.01 uM)
CCCCC(CC)COC(=O)CCCCC(=O)OCc1ccccc1 (stereo not given) [Benzyloctyl adipate]	0.909	1.03	1.13	1.12	
O=C(NO)C1(NS(=O)(=O)c2ccc(Oc3ccc(F)cc3)cc2)CCOCC1	1.18	0.992	0.736	0.244	
Cc1[nH]nc2c1N=C(c1ccccc1Cl)c1cc([N+](=O)[O-])ccc1N2	1.21	1.72	104	89.3	
CC(=O)Oc1ccccc1C(=O)O [Aspirin]	1.2	1.04	1.15	0.812	
CCC(C)c1ccccc1O (stereo not given) [2-(Butan-2-yl)phenol]	1.19	0.977	0.947	1.14	
Cc1ccccc1Cl [2-Chlorotoluene]	0.964	0.931	1.37	1.44	
OCC(CO)(CO)CO [Pentaerythritol]	1.18	1.51	1.13	1.27	
CCCCCCCCCCCCOS(=O)(=O)[O-].[Na+] [Sodium dodecyl sulfate]	1.32	0.99	1.05	0.875	
CNC(=O)[C@H]1O[C@@H](n2cnc3c(NCc4cc(Cl)ccc4OCc4cc(C)no4)ncnc32)[C@H](O)[C@@H]1N	0.941	1.17	1.13	1.06	
CC[C@@H]1C[C@H](N(Cc2cc(C(F)(F)F)cc(C(F)(F)F)c2)C(C)=O)c2cc(C(F)(F)F)ccc2N1C(=O)OC(C)C	0.973	1.26	1.2	1.01	
Cc1oc2c(NC(=O)c3c(Cl)cccc3Cl)cccc2c1C(C)(C)O	1.01	1.14	0.7		
CC(C)c1cccc(C(C)C)c1N1C(=O)c2ccc(O)cc2C1=O	1.19	1.17	0.259		
CCN(Cc1c(F)cccc1Cl)c1c([N+](=O)[O-])cc(C(F)(F)F)cc1[N+](=O)[O-] [Flumetralin]	1.65	1.11	0.843	0.851	1.23
Oc1ccccc1 [Phenol]	0.93	1.28	1.19	1.35	
CCCCCC(=O)O [Hexanoic acid]	1.02	0.926	1.05	1.27	
COc1cc2c3c(n(CCCn4ccnc4)c(=O)c2cc1OC)-c1cc2c(cc1C3=O)OCO2.Cl	0.457	0.72	0.631	0.938	1.15
O=C(OC[C@H]1O[C@@H](OC(=O)c2cc(O)c(O)c(OC(=O)c3cc(O)c(O)c(O)c3)c2)[C@H](OC(=O)c2cc(O)c(O)c(OC(=O)c3cc(O)c(O)c(O)c3)c2)[C@@H](OC(=O)c2cc(O)c(O)c(OC(=O)c3cc(O)c(O)c(O)c3)c2)[C@@H]1OC(=O)c1cc(O)c(O)c(OC(=O)c2cc(O)c(O)c(O)c2)c1)c1cc(O)c(O)c(OC(=O)c2cc(O)c(O)c(O)c2)c1 [Tannic acid]	0.923	1.19	1.38		
CCCOC(=O)c1ccc(O)cc1 [Propylparaben]	1.46	1.02	0.949	0.169	
O=[N+]([O-])C(CO)(CO)CO [2-(Hydroxymethyl)-2-nitro-1,3-propanediol]	0.982	1.11	1.27	1.27	
CC(=O)OC1CC(C)OC(C)O1 (stereo not given) [Dimethoxane]	1.1	0.976	0.952	0.736	
